# According to ChEMBL document CHEMBL1157539, “Thousands of chemical starting points for antimalarial lead identification” (Nature, 2010):
# Test system: Plasmodium falciparum
# Assay: GSK_TCMDC: Inhibition of Plasmodium falciparum Dd2 in whole red blood cells, using parasite LDH activity as an index of growth. Test compounds present at 2uM
# Assay type: functional
row,SMILES,Inhibition [%]
1,Cc1cc(O)c(CN(C)Cc2ccc(N(C)C)cc2)cc1C(C)C,98
2,Cc1cc(N2CCCC2)nc(Nc2ccc(NC(=O)C(C)C)cc2)n1,36
3,CC(=O)Nc1ccc(OCCCN(Cc2ccccc2OC(F)(F)F)c2ccc(C(F)(F)F)c(C#N)c2)c(Cl)c1,80
4,Cc1ccc(NC(=O)c2cccc(CN3CCCN(CC4CCCCC4)CC3)c2)cc1F.O=C(O)C(F)(F)F,42
5,Cc1ccc(NC(=O)c2ccc3ncccc3c2)cc1OC1CCN(Cc2ccsc2)C1.O=C(O)C(F)(F)F (configuration not stated),49
6,Cc1cccn2c(=O)c3cc(C(=O)NCCc4ccccc4)c(=N)n(CCCOC(C)C)c3nc12,40
7,CS(=O)(=O)c1cccc(-c2ccc3oc(C(N)=O)c(NC(=O)c4cccs4)c3c2)c1,77
8,COc1ccc(CNc2ncc(-c3ccsc3)c(-c3nccs3)n2)cc1OC,69
9,CC(=O)c1cccc2[nH]c(C(=O)NC3CCC(CCN4CCc5ccc(C#N)cc5C4)CC3)cc12.Cl (configuration not stated),0
10,CCc1ccc(CNCC(CCNc2cc(=O)c3ccccc3[nH]2)NCc2cc(Br)cc(Br)c2)o1 (configuration not stated),92
11,CC(C)(CNC(=O)/C=C/c1ccc(Cl)c(Cl)c1)CNc1cc(=O)c2ccccc2[nH]1,29
12,FC(F)(F)c1ccc2[nH]c(-c3ccc(-c4ccc(CN5CCN(c6cnccn6)CC5)cc4)s3)nc2c1.O=C(O)C(F)(F)F,99
13,Cl.O=C(Nc1ccc(C(=O)Nc2ccc(C3=NCCN3)cc2)cc1)Nc1ccc(C2=NCCN2)cc1,95
14,CCc1ccc(C(=O)Nc2cccc(CN3CCCN(Cc4ccc(O)cc4)CC3)c2)cc1.O=C(O)C(F)(F)F,74
15,CC(=O)Nc1ccc(NC(=O)c2cc(-c3ccc(C)cc3O)n[nH]2)cc1,78
16,CCc1ccc(-c2cnc(N)c3cc(-c4ccnc(N)n4)ccc23)cc1,70
17,Cc1ccc(O)c(C(=O)c2cnc3c(c2)c(-c2ccc(F)cc2)c(C#N)c(=O)n3C)c1,56
18,COc1ccc(NC(=O)N2CCN(CCCCCNC(=O)/C=C/c3ccc(C(F)(F)F)cc3)CC2)cc1Cl,0
19,Nc1ncnc2cc(-c3cccc(S(N)(=O)=O)c3)sc12,99
20,CCN(CC)CCOc1ccc(C(O)(C#CC(O)(c2ccc(C)cc2)c2ccc(OCCN(CC)CC)cc2)c2ccc(C)cc2)cc1 (configuration not stated),98
21,N#Cc1cc(C(=O)Nc2ccccc2)c(N)nc1SCC(=O)Nc1ccc(Br)cc1,66
22,Cc1cc(Nc2ccncc2)n2nc(C)c(-c3ccc(Cl)cc3)c2n1,99
23,COc1cc2nc(Nc3ccc4c(c3)OCCO4)nc(N)c2cc1OC.Cl,80
24,COc1cccc(-c2csc(C(=O)NCC3CCN(Cc4ccc(C(C)C)cc4)C3)c2)c1.O=C(O)C(F)(F)F (configuration not stated),9
25,CS(=O)(=O)CCNCc1nc(-c2ccc3c(Nc4ccc(Oc5ccccn5)cc4)ccnc3c2)cs1,89
26,CN1CCCc2ccc(NC(=O)Nc3ccc(-c4ccccc4)cc3)cc2C1,47
27,COc1cc(C=CC(=O)N2CCC(CCN3CCC(c4c[nH]c5ccccc45)CC3)CC2)cc(OC)c1,23
